# From PubChem BioAssay (EPA / NIEHS)
# Active and inactive are the calls of the source. Rule for the calls: active = hit-call score of the fitted dose curve at least 0.9, where 1 is the maximum; inactive = score below 0.9.
# Test: ATG_CRE_CIS: Attagene CIS-FACTORIAL HepG2 Assay for human cAMP Responsive Element (CRE) binding protein 3 (AID 2282926)
# Conditions: HepG2 CRE cis-reporter, Attagene multiplexed mRNA; actives raise or lower the signal
# Experimental: ATG_CIS is a cell-based, multiplexed-readout assay that uses HepG2, a human liver cell line, with measurements taken at 24 hours after chemical dosing in a 24-well plate.ATG_CRE_CIS is one of 52 assay component(s) measured or calculated from the ATG_CIS assay. It is designed to make measurements of mRNA induction, a form of inducible reporter, as detected with fluorescence intensity signals by Reverse transcription polymerase chain reaction (RT-PCR) and Capillary electrophoresis technology.Data from the assay component ATG_CRE_CIS was analyzed into 1 assay endpoint. This assay endpoint, ATG_CRE_CIS, was analyzed with bidirectional fitting relative to DMSO as the negative control and baseline of activity. Using a type of inducible reporter, measures of mRNA for gain or loss-of-signal activity can be used to understand the reporter gene at the transcription factor-level as they relate to the gene CREB3. Furthermore, this assay endpoint can be referred to as a primary readout, because this assay has produced multiple assay endpoints where this one serves a reporter gene function. To generalize the intended target to other relatable targets, this assay endpoint is annotated to the dna binding intended target family, where the subfamily is basic leucine zipper.
# Human liver HepG2 cells are transiently transfected with multiple reporter transcription units (MRTUs) in 6-well plates using FuGene 6 reagent (Roche; 3 ml FuGene/1 mg DNA). The MRTU constructs are regulated by a cis-regulating element (promoter). […] A major difference between the CIS and TRANS system is that in CIS activities of endogenous TFs are measured, whereas the TRANS assay evaluates changes in activities of exogenous, chimeric NR-Gal4 proteins. […] At the end of 24 hour incubation, total RNA was isolated using TriZol reagent (Invitrogen). The isolated RNA is then reverse-transcribed using oligo(dT) primer and Mo-MLV reverse transcriptase (Invitrogen) with DNAse I (Ambion) treatment for 30 min. The one-tenth of the produced cDNA was amplified by PCR using Taq DNA polymerase (Invitrogen) and two reporter sequence-specific primers. The PCR products were fluorescently labeled by primer extension with 6-arboxyfluorescein (6-FAM) 5'-labeled reporter sequence-specific primer (2 min at 95 C, 20 s at 68 C and 10 min at 72 C) and these products were digested with 5U of HpaI (New England Biolabs) for 2h at 37 C. The fragments were purified using Qiaquick PCR columns (Qiagen), analyzed on an ABI 3130xL genetic analyzer (Applied Biosystems) with peak positions identified by using a set of X-rhodamine (ROX)-labeled MapMarker1000 molecular weight standards (BioVentures). The raw capillary electrophoresis data was processed using Attagraph software (Attagene).
SMILES,outcome,AC50
CC1=NC(C)OC1C (stereo not given),inactive,
CC[C@H]1OC(=O)[C@H](C)[C@@H](O[C@H]2C[C@@](C)(OC)[C@@H](O)[C@H](C)O2)[C@H](C)[C@@H](O[C@@H]2O[C@H](C)C[C@H](N(C)C)[C@H]2O)[C@](C)(O)C[C@@H](C)C(=NOCOCCOC)[C@H](C)[C@@H](O)[C@]1(C)O,inactive,
CCOC(=O)NNc1nncc2ccccc12,inactive,
C=C[Si](C)(C)O[Si](C)(C)C=C,inactive,
CCOC(=O)c1ccccc1C(=C1C=C(Br)C(=O)C(Br)=C1)c1cc(Br)c(O)c(Br)c1,,25.4 µM (active)
CCCCOCCOC(=O)COc1nc(Cl)c(Cl)cc1Cl,inactive,
CCCCCCOc1cc(C)c(O)c(C)c1C,inactive,
CC(C)(c1cc(Br)c(OCCO)c(Br)c1)c1cc(Br)c(OCCO)c(Br)c1,,38.7 µM (active)
[Cl][Nd]([Cl])[Cl],inactive,
CO[Si](OC)(OC)c1ccccc1,inactive,
O=C1Nc2ccccc2C1(c1ccc(O)cc1)c1ccc(O)cc1,,23.9 µM (active)
C=C(C)c1cccc(C(C)(C)N=C=O)c1,inactive,
Cn1c(=O)[nH]c2ncn(C)c2c1=O,inactive,
COC=O,inactive,
COc1cc(C)ccc1C(C)C,inactive,
C[Si](C)O[Si](C)(C)O[Si](C)(C)O[Si](C)C,inactive,
O=c1c2ccccc2oc2ccccc12,inactive,
CCCCCCCC/C=C\CCCCCCCC(=O)OCCO,,50 µM (active)
CCCC(C)CCC(C)=O (stereo not given),inactive,
CC(C)C(=O)C(C)C,,36.9 µM (active)

SMILES,outcome,AC50
O=C1CCCC1,inactive,
C=CCCCCCCCCC(=O)OCCCC,inactive,
CCO[Si](C)(OCC)OCC,inactive,
COc1ccc2nc(N)sc2c1,inactive,
O=C(Nc1cccc(C(F)(F)F)c1)c1cc(Br)cc(Br)c1O,,100 µM (active)
CC(C)(C)C(=O)C=Cc1ccc(Cl)cc1,inactive,
C#CC1(O)CC[C@H]2[C@@H]3CCC4=CCCC[C@@H]4[C@H]3CC[C@@]21C (stereo not given in full),inactive,
C(=CC=Nc1ccccc1)C=CNc1ccccc1,inactive,
CC1=CC[C@H](C(C)C)C=C1,inactive,
C=C(C)C(=O)OCC(C)C,inactive,
CCCCCCCCCCCSCC(=O)O,inactive,
Nc1ccc2cc3ccccc3cc2c1,inactive,
Cc1ccc(C2OC[C@@H]3OC(c4ccc(C)cc4)O[C@H]([C@H](O)CO)[C@@H]3O2)cc1 (stereo not given in full),inactive,
N[C@H]1C(O)O[C@H](CO)[C@H](O)[C@@H]1O (stereo not given in full),inactive,
CC/C=C\C/C=C\C/C=C\CCCCCCCC(=O)O,,173 µM (active)
C=C(C)C(=O)OCCO,inactive,
CC=CC(F)(F)C(F)(F)C(F)(F)F,inactive,
OC1CCCC1,inactive,
O=C(c1ccccc1)c1ccc(O)c(O)c1O,inactive,
CCN(CC#N)c1cccc(C)c1,inactive,
